# Measurements: PubChem BioAssay AID720513 (Broad Institute, 2013)
# Out of some 2,100 compounds screened, about 480 (23%) were called active. Inconclusive results (about 5%) are left out. A selection follows. Potency and affinity values are given separately. A number with no mark means an inactive call.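 The calls were made as follows: active = fitted curve reaches 40% activation at or below the top valid concentration, in every replicate test; inconclusive = replicate tests disagree on the call; inactive = the rest, including activity in the opposite direction.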
# Test: activators raising PGC1a acetylation in cells, dose response, cell-based, cherry-picked samples, set 6 (AID 720513);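 also: cells made to overexpress flag tagged PGC1a plus GCN5 acetyltransferase by viral infection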
# Conditions: U2OS PGC1a acetylation AlphaLISA, overnight, 0 = neutral, -100 = inhibitor control; series mostly up to 19.5 µM; activation (acetylation increase): at the top concentration
row,SMILES,activation (acetylation increase)
1,CN(C)c1ccnc2sc(C(N)=O)c(N)c12,-20.8%
2,Cc1noc(C)c1S(=O)(=O)N(C)C[C@H]1Oc2ccc(NS(=O)(=O)c3cccs3)cc2C(=O)N([C@H](C)CO)C[C@H]1C,9.57%
3,Nc1cc(N)nc(SCC(=O)Nc2ccccc2N2CCOCC2)n1,-30.2%
4,CCOC(=O)CS(=O)(=O)c1nc(-c2ccccc2)cc(C(F)(F)F)n1,-100%
5,CCOc1ccc(/C=C/C(=O)Oc2ccccc2)cc1,-2.16%
6,CSc1cccc(N2CC(C(=O)NCCN3C(=O)S/C(=C\c4cccnc4)C3=O)CC2=O)c1 (configuration not stated),7.23%
7,CN(C)C(=O)C[C@@H]1CC[C@@H]2[C@H](COC[C@@H](O)CN2C(=O)C2CCOCC2)O1,-7.2% [at 10 µM]
8,CC(C)C#Cc1ccc([C@@H]2[C@H]3CN(C(=O)NC4CCCC4)CC(=O)N3[C@H]2CO)cc1,20.8%
9,O=C(CN(Cc1ccc2c(c1)OCO2)C(=O)CNS(=O)(=O)c1ccccc1)NCc1ccco1,6.43%
10,CC(=O)Nc1cccc(-c2ccnc3c2CC(C)(C(=O)Nc2ccc4c(c2)OCO4)O3)c1 (configuration not stated),13.7%
11,Cc1ccccc1OCC(=O)OCC(=O)NCc1ccc2c(c1)OCO2,-2.91%
12,Cn1c(SC2=CS(=O)(=O)c3ccccc32)nc2ccccc21,-91.8%
13,CCOC(=O)CNC(=O)OC1CCN2Cc3ccccc3N=C12 (configuration not stated),-16.2%
14,CN(C)CCNc1oc(COc2ccc(-c3ccccc3)cc2)nc1C#N,-99.8%
15,C[C@H](CO)N1C[C@H](C)[C@@H](CN(C)C(=O)c2ccccn2)Oc2ncc(-c3cccc(C#N)c3)cc2C1=O,1.18%
16,Cc1nc(N(CCO)C2CCCCC2)c2nnn(Cc3ccccc3)c2n1,-1.58%
17,C[C@H](NC(=O)C[C@H]1CC[C@@H](NC(=O)C2CC2)[C@H](CO)O1)c1ccccc1,-6.11%
18,C[C@@H]1CCCCO[C@@H](CN(C)C(=O)c2ccncc2)[C@@H](C)CN([C@H](C)CO)C(=O)c2cc(NC(=O)CCCCCC(=O)Nc3ccccc3N)ccc2O1,-5.98%
19,O=C(CSc1nc2cc(Cl)ccc2s1)NCC1CCCO1 (configuration not stated),4.04%
20,COc1ccccc1CNC(=O)C[C@@H]1CC[C@@H]2[C@H](COC[C@H](O)CN2C(=O)Nc2ccc(Cl)cc2)O1,32.8%
21,CN1CCN(C(=O)C[C@@H]2CC[C@@H]3[C@H](COC[C@H](O)CN3CC3CCCCC3)O2)CC1,-4.22%
22,Cc1ccc(Nc2nc(-c3c(C)nc4ncccn34)cs2)cc1,-31.5%
23,Cc1cnc(NC(=O)c2nn(C)cc2[N+](=O)[O-])s1,12.9%
24,C[C@@H]1CN([C@H](C)CO)C(=O)c2cc(NC(=O)Nc3ccc(F)cc3)ccc2O[C@@H](C)CCCCO[C@@H]1CN(C)C(=O)NC1CCCCC1,2%

row,SMILES,activation (acetylation increase)
1,CCCc1nc2c(=O)n(C)c(=O)nc-2n(C)n1,-98%
2,COc1ccccc1N=C1NC(=O)/C(=C/c2ccc(N(C)C)cc2)S1,-4.74%
3,O=C1/C(=C/c2ccccc2[N+](=O)[O-])COc2ccccc21,-86.7%
4,O=C1C=CCCN1C(=O)/C=C/c1ccccc1Cl,-85%
5,Cn1nc(C(C)(C)C)cc1NC(=O)C1(C)CCN1C(=O)C1(c2ccccc2)CCCC1 (configuration not stated),1.04%
6,COc1ccc(-c2onc(C)c2-c2ccc(C(=O)OC(C)C)o2)c(O)c1,14.5%
7,N#Cc1ccc(CCc2ccccc2)[nH]c1=O,2.14%
8,NS(=O)(=O)c1ccc(-c2ccc(/C=C3\C(=O)Nc4cc(Cl)ccc43)o2)cc1,-10.5%
9,O=C(Nc1nc2c(s1)CN(Cc1ccccc1)CC2)c1c(F)cccc1F,-21.4%
10,COc1ccc(-c2[nH]ncc2CN(C)C(C)c2ccon2)cc1F (configuration not stated),-24.4%
11,COc1ccc(OC)c(-n2c(-c3ccc(C)cc3)n[nH]c2=S)c1,18.7%
12,COc1cccc(-n2c(-c3cccc(S(=O)(=O)N(C)C)c3)n[nH]c2=S)c1,-8.6%
13,COc1ccc2nc(NCc3cccnc3)sc2c1,-12.2%
14,COc1cccc(Cn2c(NCc3cccnc3)nc3c2c(=O)n(C)c(=O)n3C)c1,-13.5%
15,Cc1ccc(S(=O)(=O)Nc2ccccc2C(=O)NCc2cccnc2)cc1,-21.2%
16,CCC(C)C(NC(=O)C1CCC(C)CC1)C(=O)NCc1cccnc1 (configuration not stated),28.8%
17,CCn1cc(C(=O)NCc2cccnc2)c2cc(OC)c(OC)cc2c1=O,12.7%
18,COc1cccc(S(=O)(=O)N[C@H]2CC[C@H](CC(=O)NCc3ccc(F)cc3)O[C@@H]2CO)c1,19.6%
19,C[C@H]1CN([C@@H](C)CO)C(=O)c2cc(C3=CCCC3)cnc2O[C@@H]1CN(C)C(=O)c1cccnc1,7.97%
20,Cc1ccccc1S(=O)(=O)N[C@H]1CC[C@H](CCn2cc(Cc3ccccc3)nn2)O[C@@H]1CO,-0.755%
21,COc1ccccc1C#Cc1ccc2c(c1)O[C@@H](CN(C)Cc1cccnc1)[C@H](C)CN([C@@H](C)CO)S2(=O)=O,-89.7%
22,CO[C@H]1CN(C)C(=O)c2cc(NS(=O)(=O)c3cn(C)cn3)ccc2OC[C@@H](C)NC[C@H]1C,-17.3%
23,CCCCN(c1ccccc1)c1ncnc(N)c1[N+](=O)[O-],-11.8%
